This is part of a sample that, as a whole, favours compounds with a hit. Of some 83,000 tested, about 20% had one in any assay.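 Plates (96-well) were seeded with cells, treated with compound at one concentration, and incubated for 48 hours before percent growth was determined.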 The source made the active and inactive calls.
These molecules were tested on M14 melanoma (assay: NCI-60 one-dose screen, 48 h (100 = growth as untreated, 0 = no growth, -100 = all killed)). Conditions: 10 µM unless noted.
Method: Growth inhibition of the M14 human tumor cell line is measured as a screen for anti-cancer activity. Cells are grown in 96 well plates and exposed to the test compound for 48 hours. Compounds are tested at a single concentration, which is 10^-5 M for most compounds. The reported endpoint is percent growth (GI% or GIPRCNT), where numbers from 0 - 100% represent growth inhibition, and numbers from -100% - 0 represent cell death. For example, a value of 40 represents 60% growth inhibition. A value of 0 means no net growth occurred over the course of the experiment. A value of -40 indicates 40% of cells at the beginning of the experiment died by the end of the experiment. A value of -100 means all cells are dead at the end of the experiment.
NCI-60 Human Tumor Cell Lines Screen was performed using the standard one-dose NCI protocol, which is described in more detail at https://dtp.cancer.gov/discovery_development/nci-60/default.htm.
Compounds with GIPRCNT values below 10 were considered active. Activity score was based on GIPRCNT using the following formula: […]
Score is 0 for GIPRCNT values of 100 or above, 50 for GIPRCNT values of 0, and 100 for GIPRCNT values of -100.

Structure (SMILES)	growth
COc1ccc(N2CCN(c3nc(-c4cc(OC)c(OC)c(OC)c4)nc4ccccc34)CC2)cc1	71.3% (inactive)
CCSC1=NC2C(N(CC)C(=O)N2CC)N1/N=C/C=C/c1ccccc1[N+](=O)[O-] (stereo not given)	6.53% (active)
O=C(COc1ccc(/C=C2\Oc3ccccc3C2=O)cc1)Nc1nc2c(s1)CCCC2	98.3% (inactive)
CCOC(=O)c1c2ncccc2n2c(=O)n(-c3ccccc3C)nnc12	99% (inactive)
CC1(c2ccccc2)NC(=O)N(NC(=O)CSc2nc(-c3cccs3)nc3ccccc23)C1=O (stereo not given)	109% (inactive)
Cc1ccc(-c2cc(-c3ccccc3C)[nH]c(=O)c2C#N)s1	109% (inactive)
Cc1ccc(C(=O)CSc2nc(-c3ccc(Br)cc3)c(C#N)c(=O)[nH]2)cc1	92.7% (inactive)
COC(=O)/C=C1\S/C(=N\NS(=O)(=O)c2ccc(C)cc2)N(c2ccccc2)C1=O	107% (inactive)
Cc1ccc(-c2cc3c(cc2O)C2CCCCC2(N2CCOCC2)O3)cc1 (stereo not given)	92.5% (inactive)
C=CCSc1nc2ccccc2cc1/C=N/O	91% (inactive)
COc1nc2c(c(=O)n1C)CN(c1ccccc1)C(=O)CN2C	68% [100 µM] (inactive)
CC1OC(O[C@H]2/C=C/C=C/C=C/C=C/C=C/C=C/C=C/[C@H](C)[C@@H](O)[C@@H](C)[C@H](C)OC(=O)CC(O)CC(O)CCC(O)C(O)CC(O)C[C@]3(O)C[C@H](O)C(C(=O)O)C(C2)O3)C(O)[C@H](N)C1O (stereo not given in full)	16.3% (inactive)
COc1cc(C2CC(c3ccc(Nc4ccnc5cc(Cl)ccc45)cc3)=NN2C=O)cc(OC)c1OC (stereo not given)	75.1% (inactive)
O=c1ccn2nc3ccccc3c2[nH]1	98.6% (inactive)
COc1cc(/C=C/C(=O)c2c(C)nc3ccccc3c2/C=C/c2ccc(C)cc2)cc(OC)c1OC	23.9% (inactive)
C=C1C(=O)O[C@H]2[C@H]1CC/C(COC(=O)C(=O)c1cn(C)c3ccc(OC)cc13)=C\CC[C@@]1(C)O[C@@H]21	-77.3% (active)
O=C(/C=C/c1ccco1)c1ccc(Nc2nc(Nc3ccc(F)cc3)nc(Nc3ccc(Cl)cc3)n2)cc1	84.5% (inactive)
COc1ccc2c(c1)C(=O)/C(=C/c1cccc(OCC(=O)Nc3nc(C)c(C)s3)c1)O2	-44.4% (active)
CCCCC1CCCCN1C(=O)OCC (stereo not given)	101% (inactive)
S=C(Cc1ccc2c(c1)CCCC2)N1CCOCC1	99.5% (inactive)

Structure (SMILES)	growth
COCCc1ccc(OCC(O)CNC(C)C)cc1 (stereo not given)	92.4% (inactive)
CC(C)(C)OC(=O)Nc1ccc2c(c1)C(NC(=O)Nc1cccc(C#N)c1)CC(C)(C)O2 (stereo not given)	47.5% (inactive)
O=c1[nH]nc(-c2ccccc2)c2c(-c3ccccc3)onc12	45.4% (inactive)
CC1SC(c2ccc(OCc3ccccc3)cc2)N(NC(=O)C(O)(c2ccccc2)c2ccccc2)C1=O (stereo not given)	57.2% (inactive)
CC(=O)[C@@H]1CC[C@]2(COS(=O)(=O)c3ccc(C)cc3)CC[C@]3(C)[C@H](CC[C@@H]4[C@@]5(C)CCCNC(C)(C)[C@@H]5CC[C@]43C)[C@@H]12	79% (inactive)
O=c1ssc(Cl)c1-c1ccccc1	96.7% (inactive)
Cc1cc[c-]cc1.Fc1c[c-]c(-c2ccccn2)c(F)c1.[Pt+2].c1ccc(P(C[PH+](c2ccccc2)c2ccccc2)c2ccccc2)cc1	22% (inactive)
Cc1ccc2nc(NC(=O)CSc3nc(-c4ccccc4)c(C#N)c(=O)n3Cc3ccccc3)sc2c1	88.1% (inactive)
c1ccc(-c2nc([P+](c3ccccc3)(c3ccccc3)c3ccccc3)c(N3CCOCC3)o2)cc1	4.76% (active)
O=C(NCCc1ccc(O)c(O)c1)C12CC3CC(CC(C3)C1)C2	103% (inactive)
CCN(CCNc1ccc(C)c2sc3ccccc3c(=O)c12)CC(C)(C)O	73.2% (inactive)
CCOC(=O)c1c(/C=C/C(=O)O)nc2ccccc2c1/C=C/c1ccccc1	63% (inactive)
Cc1nc2ccccc2n1CC1NC(=O)NC1=O (stereo not given)	105% (inactive)
O=C1/C(=C/c2ccc(Br)cc2)C=C(c2ccccc2)N1CCc1ccccc1	49.9% (inactive)
COc1ccc(N=Nc2ccc(O)c(=O)cc2)cc1	13% (inactive)
CCc1c2c(nc3ccc(OC(=O)OCc4ccc(B5OC(C)(C)C(C)(C)O5)cc4)cc13)-c1cc3c(c(=O)n1C2)COC(=O)[C@]3(O)CC	4.15% (active)
CC/C=C\C/C=C\C[C@H](O)C/C=C1/C(=O)C=C[C@@H]1C/C=C\CCCC(=O)O	14.3% (inactive)
CCOC(=O)c1ccc(N2NC(=O)/C(=C/c3ccc([N+](=O)[O-])o3)C2=O)cc1	116% (inactive)
COc1cc(-c2nn(-c3ccccc3)cc2-c2ccnc(NCCNS(=O)(=O)c3ccc(Cl)cc3)n2)ccc1Cl	24.3% (inactive)
COC(=O)c1c2c(c(C)[n+]([O-])c1C)C(=O)C(NCc1ccc(F)c(Cl)c1)=CC2=O	-19.6% (active)

Reference: PubChem BioAssay (NCI)
